Compound activity (PubChem)
CYP2C9 inhib: human CYP2C9 inhibition; AID 777; P11712; 20% of 96,000 active; inhibition, % at 5 µM; CYP2C9 Supersomes, luciferin-H conversion, luminescence;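 active means blocking of liver enzyme CYP2C9 beyond about 50% at 5 µM, limit read from the data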
Target sequence (P11712 whole entry, looked up): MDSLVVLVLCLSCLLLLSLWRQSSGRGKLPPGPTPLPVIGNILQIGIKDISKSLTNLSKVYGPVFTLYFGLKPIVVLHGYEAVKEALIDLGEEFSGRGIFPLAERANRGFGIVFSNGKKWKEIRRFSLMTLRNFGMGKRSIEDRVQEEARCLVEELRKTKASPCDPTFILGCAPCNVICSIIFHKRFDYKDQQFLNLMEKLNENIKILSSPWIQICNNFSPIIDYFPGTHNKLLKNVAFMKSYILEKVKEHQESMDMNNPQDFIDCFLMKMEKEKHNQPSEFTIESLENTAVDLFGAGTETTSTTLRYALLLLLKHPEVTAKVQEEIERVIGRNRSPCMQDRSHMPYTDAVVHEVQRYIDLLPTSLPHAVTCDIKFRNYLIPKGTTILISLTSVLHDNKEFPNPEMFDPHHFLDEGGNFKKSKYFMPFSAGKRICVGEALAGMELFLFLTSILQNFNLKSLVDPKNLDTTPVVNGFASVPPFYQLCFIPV
CYP2C19 inhib: inhibitors of human CYP2C19; inhibition, % at 5 µM; CYP2C19 Supersomes, luciferin-H EGE luminescence, 30 min; 21% of 96,000 active; P33261;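 active means CYP2C19 inhibition above a set limit at 5 µM in the primary screen, cut at about 50% in these data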;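 further: plate controls were negative control wells for no effect and 2.5 mM tranylcypromine positive control for full effect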
CYP2C19 activ: cytochrome P450 2C19 (human) activation | 96,000 tested, under 10 active | recombinant CYP2C19, luciferin-H EGE luminescence; active compounds read high; 0 = fully inhibited enzyme, 1 = untreated enzyme | P33261 | activation factor at 5 µM;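 active means activation factor of at least 2 at 5 µM in the primary screen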;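 further: 0 = wells with 2.5 mM tranylcypromine and 1 = vehicle-only wells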
CYP2C9 act: increases human cytochrome P450 2C9 activity; recombinant CYP2C9, luciferin-H conversion, luminescence; active compounds read high; factor 1 = untreated enzyme, 0 = blocked; activation factor at 5 µM; 1.4% of 96,000 active;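 active means activation factor of 2 or more for CYP2C9 at a 5 µM dose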;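 further: 0 = sulfaphenazole-blocked wells and 1 = vehicle-only wells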
PostGolgi yeast: growth inhibition of a yeast mutant, post-Golgi transport screen; post-Golgi transport phenotypic cell assay; 0.9% of 98,000 active; inhibition, % at 10 µM; AID 739;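 further: yeast cells grown in 1536-well plates; yeast grown about 18 h at 30C before absorbance read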
PostGolgi ctrl: growth of the yeast control strain, post-Golgi counter-screen; efflux-deficient yeast background strain, growth absorbance A615, 16 h; inhibition, % at 10 µM; 5% of 98,000 active
* = called active by the depositor; / = no result shown. This is a sample that favours compounds with a hit; in the whole collection about 32% have one here. Unless noted, no stated cut-off is given here; in the data, active means inhibition above about 30%; inactive means the rest.

SMILES	CYP2C9 inhib	CYP2C19 inhib	CYP2C19 activ	CYP2C9 act	PostGolgi yeast	PostGolgi ctrl
COc1ccccc1-c1nnc(SCC(=O)N2CCC(C)CC2)o1	-291	76*	0.2	3.9*	8	5
COc1cccc(NC(=O)CN2CCN(S(=O)(=O)c3ccc(F)cc3)CC2)c1	10	43	0.6	0.9	-2	0
CCOCCCNC(=O)c1ccccc1Br	-4	0	1	1	7	0
CCOC(=O)c1sc(NC(=O)CSc2ncn[nH]2)c(C#N)c1C	82*	79*	0.2	0.2	-1	18
Nc1ccc(N2CCN(C(=O)c3ccco3)CC2)cc1	18	44	0.6	0.8	-1	8
CCn1c2ccccc2c2nnc(SCC(=O)Nc3ncccn3)nc21	0	3	1	1	6	7
O=C(NCCN1CCOCC1)Nc1ccc(Cl)cc1	4	9	0.9	1	-2	4
N#CCCN1CCN(C(=S)c2ccc(-c3ccc(Cl)c(Cl)c3)o2)CC1	61*	47	0.5	0.4	8	33*
Cc1ccc(NC(=O)C2COc3ccccc3O2)nc1 (stereo unspecified)	30	90*	0.1	0.7	-7	1
O=C(c1cc(S(=O)(=O)N2CCCCC2)ccc1F)N1CCCCC1	17	13	0.9	0.8	2	8
CCN(CC)S(=O)(=O)c1ccc(C(=O)Nc2c3c(nn2C(C)(C)C)CS(=O)(=O)C3)cc1	76*	-3	1	0.2	4	4
O=C(c1ccco1)N1CCN(C(=O)c2cccs2)CC1	21	52*	0.5	0.8	-1	1
c1ccc(-c2nnc(-c3ccncc3)o2)cc1	-7	76*	0.2	1.1	0	3
O=S(=O)(c1ccc(Cl)cc1)N1CCC(N2CCCCCC2)CC1	-16	-4	1	1.2	9	10
Cc1ccc(Nc2nc(C3CC3)cs2)cc1	26	20	0.8	0.7	2	9
Cc1ccc(NC(=O)COC(=O)CCC(=O)c2cccs2)cc1S(=O)(=O)N1CCOCC1	53*	32	0.7	0.5	-6	-1
COc1cccc(C2=NO[C@@H]3C(=O)N(Cc4ccccc4)C(=O)[C@H]23)c1OC	88*	97*	0	0.1	6	3
O=C(NC(NCc1ccccn1)(C(F)(F)F)C(F)(F)F)c1ccco1	14	18	0.8	0.9	5	-4
CC(=O)Oc1ccc2ccccc2c1C(NC(=O)Cc1ccccc1)c1ccccc1Cl (stereo unspecified)	48	63*	0.4	0.5	3	15
Cc1cc2c(ccc3[nH]onc32)n1	-25	26	0.7	1.2	2	1
Cc1cc(N/C=C2\CCCCC2=O)no1	-24	7	0.9	1.2	1	-1
COc1ccc(CCNC(=O)CSc2nc3cc(Cl)ccc3o2)cc1OC	66*	25	0.8	0.3	-7	16
CC(=O)N1CCN=C1SCc1ccc(F)cc1	22	39	0.6	0.8	-1	-3
Cn1cccc1Cc1nnc(SCC(=O)N2CCN(c3ccccc3)CC2)n1-c1ccc(F)cc1	12	9	0.9	0.9	3	2
CCCN1Cc2cccc(C(=O)Nc3cc(OC)cc(OC)c3)c2C1=O	46	12	0.9	0.5	-4	8
SMILES	CYP2C9 inhib	CYP2C19 inhib	CYP2C19 activ	CYP2C9 act	PostGolgi yeast	PostGolgi ctrl
COc1ccc(OC)c(S(=O)(=O)N2Cc3ccccc3CC2C(=O)O)c1 (stereo unspecified)	8	12	0.9	0.9	1	20
Cc1cc(NC(=O)COc2nnc(-c3ccccc3)c3ccccc23)no1	63*	52*	0.5	0.4	15	-3
S=c1[nH]nc(-c2cc(-c3ccco3)[nH]n2)n1-c1ccccc1Cl	24	16	0.8	0.8	4	0
c1ccc(CC2CCN(C(c3cccs3)c3nnnn3C3CCCC3)CC2)cc1 (stereo unspecified)	88*	68*	0.3	0.1	-8	12
COc1ccc(N2CCN(C(=O)CSc3nnc4n3C(C)(C)Cc3ccccc3-4)CC2)cc1	5	58*	0.4	1	6	3
NC(=O)CSc1nnc(-c2cc(-c3cccs3)nc3ccccc23)o1	33	1	1	0.7	-4	-3
CCCOc1ccc(N2C(=O)CC(N(CCc3ccc(OC)cc3)C(=O)c3cccc(F)c3)C2=O)cc1 (stereo unspecified)	58*	62*	0.4	0.4	-16	9
CC(C)(C)OC(=O)Cn1c(=O)cnc2ccccc21	-10	34	0.7	1.1	4	6
